A selection: hits, their analogues and other compounds. The true share with any hit is near 2.4%.
TMEM16A inh = TMEM16A chloride channel inhibitors, primary screen, cell-based, HTS. HEK293 TMEM16A/YFP iodide influx fluorescence, ionomycin. AID 588511, 2011. normalized B-score (activity score, 25-100; higher = stronger inhibition) at 10 µM. actives 1.2% (n = 310,000);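 active means ratio plate-corrected score three or more library SD toward inhibition, starting fluorescence score within five deviations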;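 further: score derived from kinetic fluorescence span divided by baseline fluorescence per well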
NOD2-RIPK2 inh = NOD2-RIPK2 binding disruptors in cells, primary screen, fluorescence, CHO cells, BLA complementation; Receptor-interacting serine/threonine-protein kinase 2 (Homo sapiens), O43353; CCF4 ratio; inhibition, % at 4.98 µM; actives 0.38% (n = 360,000); AID 624267, 2012; in the data active means inhibition above about 21%;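 further: 0% = vehicle only and 100% = reference blocker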
TLR9-MyD88 block = inhibitors of TLR9-MyD88 association in cells, primary screen, cell-based, CHO, BLA complementation, fluorescence | CCF4 FRET ratio | Toll-like receptor 9 (Homo sapiens) + Myeloid differentiation primary response protein … | actives 0.21% (n = 340,000) | inhibition, % at 4.98 µM | AID 504734, 2011;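 active means inhibition above the mean over all tested compounds plus 3 SD, cut at about 21% in these data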;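 further: 0% = DMSO only wells and 100% = clavulanate BLA inhibitor control wells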
Target sequence (Q99836 whole entry, looked up): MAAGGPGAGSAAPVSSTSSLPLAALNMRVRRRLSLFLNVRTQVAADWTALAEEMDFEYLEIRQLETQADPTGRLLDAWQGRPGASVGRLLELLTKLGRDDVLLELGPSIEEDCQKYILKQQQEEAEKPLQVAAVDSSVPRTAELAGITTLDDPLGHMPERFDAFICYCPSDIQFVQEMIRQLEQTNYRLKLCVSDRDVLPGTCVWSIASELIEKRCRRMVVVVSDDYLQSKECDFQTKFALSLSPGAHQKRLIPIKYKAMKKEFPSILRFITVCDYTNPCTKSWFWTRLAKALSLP
Target sequence (Q9NR96 whole entry, looked up): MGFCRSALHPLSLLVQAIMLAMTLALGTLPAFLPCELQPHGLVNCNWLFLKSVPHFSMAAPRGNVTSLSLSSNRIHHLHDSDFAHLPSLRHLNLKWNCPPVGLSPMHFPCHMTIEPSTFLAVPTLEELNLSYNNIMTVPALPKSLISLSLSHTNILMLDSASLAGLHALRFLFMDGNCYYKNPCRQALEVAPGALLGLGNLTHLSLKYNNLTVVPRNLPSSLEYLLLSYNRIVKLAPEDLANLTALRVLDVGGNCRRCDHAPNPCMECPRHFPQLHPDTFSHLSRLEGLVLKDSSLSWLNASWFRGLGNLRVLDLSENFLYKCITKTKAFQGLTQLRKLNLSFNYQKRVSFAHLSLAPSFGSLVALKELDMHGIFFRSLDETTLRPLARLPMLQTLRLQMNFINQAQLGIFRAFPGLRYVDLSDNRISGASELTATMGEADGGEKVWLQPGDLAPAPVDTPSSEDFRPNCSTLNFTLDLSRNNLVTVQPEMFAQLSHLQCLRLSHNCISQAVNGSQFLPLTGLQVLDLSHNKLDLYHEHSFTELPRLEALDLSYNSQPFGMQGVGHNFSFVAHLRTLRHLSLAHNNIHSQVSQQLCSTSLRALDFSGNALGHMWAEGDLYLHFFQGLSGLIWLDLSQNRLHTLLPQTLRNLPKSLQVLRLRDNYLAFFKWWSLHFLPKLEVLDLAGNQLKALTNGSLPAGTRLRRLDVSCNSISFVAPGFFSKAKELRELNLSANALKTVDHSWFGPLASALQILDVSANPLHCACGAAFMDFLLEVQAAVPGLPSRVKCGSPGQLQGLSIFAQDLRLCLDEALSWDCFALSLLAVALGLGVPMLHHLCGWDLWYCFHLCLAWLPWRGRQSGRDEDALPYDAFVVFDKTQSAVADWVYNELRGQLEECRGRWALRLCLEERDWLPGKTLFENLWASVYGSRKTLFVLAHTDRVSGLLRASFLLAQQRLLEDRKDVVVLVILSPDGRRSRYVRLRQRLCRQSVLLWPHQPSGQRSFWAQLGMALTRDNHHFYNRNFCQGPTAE
TMEM16A act = TMEM16A chloride channel activators or potentiators, primary screen, cell-based, HTS; HEK293 TMEM16A/YFP-H148Q/I152L, iodide quench fluorescence; hits give low values; B-score at 10 µM; AID 623877, 2012; actives 0.3% (n = 340,000); Anoctamin-1 (Mus musculus), Q8BHY3;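 active means fluorescence-ratio B-score plate-corrected deviation score at least 3 library SD below zero, with starting fluorescence score within 5 deviations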;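 further: channel opened by trigger with iodide after compound preincubation; score built on the fluorescence ratio of max minus min over baseline; more negative score means more quench and so TMEM16A activation or potentiation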
TLR4 MyD88 comp = inhibitors of TLR4-MyD88 association in cells, primary screen, cell-based, HeLa CL3-4, BLA complementation, FRET ratio; Toll-like receptor 4 (Homo sapiens) + Myeloid differentiation primary response protein …; HeLa CL3-4 TLR4/MyD88 BLA complementation; inhibition, % at 8.4 µM; actives 0.18% (n = 200,000); in the data active means inhibition above about 25%;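 further: 0% = vehicle and 100% = reference inhibitor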
HTR2A ag = mouse Htr2a agonists via beta-arrestin recruitment, primary screen, cell-based, luminescence; activation, % at 7.6 µM; actives 0.66% (n = 360,000); 5-hydroxytryptamine receptor 2A (Mus musculus), P35363; AID 624169, 2012; CHO-K1 mHTR2A beta-arrestin complementation; percent of 30 µM serotonin response;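 active means activation above a run cutoff, the mean activation of all tested compounds plus 3 SD, cut at about 14% in these data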;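 further: 0% = plate median of compound wells and 100% = 30 µM serotonin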
TLR9-MyD88 cf = TLR9-MyD88 association inhibitors, retest, confirmation, cell-based, CHO, BLA complementation, fluorescence, triplicate; actives 51% (n = 680); AID 540250, 2011; CCF4 FRET ratio; shares compounds with TLR9-MyD88 block; inhibition, % at 4.98 µM;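 active means mean inhibition across three repeats above about 21% taken from the earlier screen, limit read from the data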;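 further: blue over green emission ratio reports constitutive TLR9 MyD88 association via BLA complementation; 0% = DMSO vehicle wells and 100% = clavulanate BLA inhibitor wells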
BLA counter-1 = beta-lactamase reporter inhibitors in CHO cells, artefact control for TLR9-MyD88 binding inhibitor project, cell-based, fluorescence; shares compounds with TLR9-MyD88 block; CHO-BLA cells, CCF4 FRET ratio, BLA reporter; inhibition, % at 4.98 µM; actives 7% (n = 680);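 active means mean inhibition above a 50% cutoff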;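 further: counterscreen of TLR9-MyD88 hits on CMV-driven BLA in CHO-K1 cells; 0% = DMSO alone and 100% = clavulanate blocking BLA; higher means less blue over green ratio so more BLA blockade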
TLR9 CHO cytotox = CHO cell viability loss – luminescence, single concentration, cytotoxicity control for TLR9-MyD88 binding inhibitor project | shares compounds with TLR9-MyD88 block | actives 39% (n = 680) | TLR9-MyD88 CHO cells cytotoxicity | inhibition, % at 4.98 µM; in the data active means inhibition above about 11%
TMEM16A reconf = TMEM16A chloride channel inhibitors, confirmation, cell-based, re-confirmation | shares compounds with TMEM16A inh | HEK293 TMEM16A/YFP-H148Q, iodide quench fluorescence; ionomycin added to raise cell calcium | inhibition, % at 10 µM | actives 39% (n = 2,300) | AID 652189, 2013;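 active means mean duplicate percent inhibition, scaled so buffer wells are 0 and the reference blocker 100, over three buffer SD above buffer mean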
TMEM16A Ca cntr = calcium mobilization in TMEM16A/YFP HEK293 cells, confirmation, counter-screen for TMEM16A inhibitor project; AID 652231, 2013; calcium response (% of ionomycin), % at 10 µM; actives 2% (n = 2,300); shares compounds with TMEM16A inh; Fluo4 calcium mobilization;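 active means duplicate-averaged calcium signal over 20% of the ionomycin maximum, relative to buffer baseline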;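 further: each well's signal is peak minus trough fluorescence divided by its pre-addition baseline; 0% = buffer wells and 100% = ionomycin wells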
Parental YFP cnt = iodide YFP quench changes in parental YFP-HEK293, counter-screen for TMEM16A inhibitor project, cell-based. YFP ratio F(max-min)/F0 at 10 µM. ionomycin. AID 652233, 2013. shares compounds with TMEM16A inh. 2,300 tested, under 10 active;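 active means yellow fluorescent protein signal ratio exceeding the buffer control mean by over 5 SD of those controls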;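 further: ratio is mean of duplicate wells from kinetic YFP trace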
ClC-1 rat inh = ClC-1 chloride channel inhibition, selectivity assay for TMEM16A inhibitor project, cell-based, voltage-dependent ClC-1 | CHO ClC-1-YFP, iodide influx fluorescence quench; iodide control reads 0, buffer control 100 | AID 652236, 2013 | 2,300 tested, under 10 active | shares compounds with TMEM16A inh | ratio percent, % at 10 µM;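 active means duplicate-mean ratio percent above the mean of iodide-only control wells, which defines zero, plus 5 of their SD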;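 further: higher percent means stronger block of ClC-1 iodide influx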
NOD2 RIPK2 conf = NOD2-RIPK2 binding disruptors, retest, confirmation, fluorescence, CHO cells, BLA complementation, triplicate; shares compounds with NOD2-RIPK2 inh; CCF4 FRET; inhibition, % at 4.98 µM; actives 70% (n = 1,200); AID 624370, 2012;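 active means mean inhibition across replicates above a set limit taken from the earlier primary screen, cut at about 21% in these data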;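 further: 0% = DMSO-only wells and the high end = clavulanate BLA-blocked wells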
BLA counter-2 = counter-screen for NOD2-RIPK2 interaction inhibitors: BLA reporter; shares compounds with NOD2-RIPK2 inh; CHO BLA reporter, CCF4 FRET ratio, counterscreen; inhibition, % at 4.98 µM; actives 57% (n = 1,200); AID 624371;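 active means mean inhibition above the low-control mean inhibition plus three low-control SD, cut at about 11% in these data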;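 further: 0% = DMSO only wells and 100% = clavulanate high control wells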
The depositor's hits bear a star; i = inactive; nt = not tested or not shown; ! = not confirmed by another sample.

SMILES	TMEM16A inh	NOD2-RIPK2 inh	TLR9-MyD88 block	TMEM16A act	TLR4 MyD88 comp	HTR2A ag	TLR9-MyD88 cf	BLA counter-1	TLR9 CHO cytotox	NOD2 RIPK2 conf	BLA counter-2	others
Cc1ccc(OCC(=O)NCc2n[nH]c(=O)c3ccccc23)cc1	i	5	1	i	nt	-3	nt	nt	nt	nt	nt
Cc1cc(C)cc(NC(=O)c2ccc(CSc3nnc(C)s3)cc2)c1	i	-2	-9	i	-1	-3	nt	nt	nt	nt	nt
CC(=O)Oc1cccc(N2C(=O)c3cccc4c([N+](=O)[O-])ccc(c34)C2=O)c1	i	45*	42*	i	nt	2	47*	42	94*	63*	67*
NC(=O)/C(=N\OC(=O)c1ccco1)c1nc(-c2ccc(Br)cc2)cs1	i	21*	36*	i	19	1	20	20	8	43*	22*
Cc1ccc2cc(CN(CCO)Cc3nnnn3Cc3ccc(F)cc3)c(=O)[nH]c2c1	i	0	-6	i	-2	-1	nt	nt	nt	nt	nt
CCn1c(-c2cccs2)nc2ccccc21	i	-10	0	i	-10	-5	nt	nt	nt	nt	nt
O=C1/C(=C/c2cccc(F)c2)Oc2cc(O)ccc21	i	32*	25*	i	nt	-3	10	15	2	44*	42*
Nc1c(C(=O)c2ccccc2)sc2nsc(SCCN3CCCC3)c12	i	29*	28*	i	nt	-4	21*	18	9	44*	47*	TMEM16A reconf=i;TMEM16A Ca cntr=i;Parental YFP cnt=-0.96;ClC-1 rat inh=-12
CC(=O)NC(c1ccc(C(C)C)cc1)c1c(O)ccc2ccccc12 (configuration not stated)	i	6	nt	i	nt	1	nt	nt	nt	nt	nt
CCOc1ccc(C2Nc3ccccc3NC3=C2C(=O)CC(C)(C)C3)cc1OC (configuration not stated)	i	-4	-10	i	nt	-1	nt	nt	nt	nt	nt
CS(=O)(=O)c1sc(C#N)c2c1C(=O)CC(c1ccccc1)C2 (configuration not stated)	i	99*	58*	-11*	nt	-10	53*	38	100*	94*	36*
Fc1ccc(Br)cc1C1C=C(c2ccc(Br)cc2)Nc2ncnn21 (configuration not stated)	i	43*	21*	i	1	1	7	10	3	1	2
Nc1cc(Cl)ccc1C(=O)OCC(=O)N1CCCCCC1	nt	-11	-8	i	nt	10	nt	nt	nt	nt	nt
Nc1ccc2c3c(cccc13)-c1ccccc1-2	nt	67*	62*	i	nt	1	58*	54*	2	74*	81*
CCC(=O)Nc1ccc(C(=O)Cn2ncc(Cl)c(Cl)c2=O)cc1	i	22*	21*	i	nt	2	16	2	37*	34*	9
O=C(COC(=O)c1ccccc1)NCC1COc2ccccc2O1 (configuration not stated)	nt	1	0	nt	nt	-1	nt	nt	nt	nt	nt
CN(C)c1ccc(N=C/C=C2\N(C)c3ccccc3C2(C)C)cc1	i	0	-16	i	8	-6	nt	nt	nt	nt	nt	TMEM16A reconf=i;TMEM16A Ca cntr=i;Parental YFP cnt=-0.52;ClC-1 rat inh=46
Nc1cccc2c1C(=O)N(Cc1cccc(Cl)c1)C2=O	i	35*	21*	i	20	-7	17	20	4	32*	45*
O=c1c(O)c(-c2cccs2)oc2ccccc12	i	29*	21*	i	19	-2	18	19	4	41*	38*
Cc1ccc(NC(=O)c2nc(S(=O)(=O)Cc3ccccc3)ncc2Cl)cc1	i	92*	45*	i	nt	-4	45*	34	99*	90*	41*
CCCC(=O)OCCNc1cc(Sc2nccn2C)c2nonc2c1[N+](=O)[O-]	i	71*	53*	i	24	-4	71*	16	97*	92*	47*
N#CC(C#N)=C1C=CC=CN1/C(=C\c1ccco1)C(=O)c1ccc(Br)cc1	i	91*	42*	i	7	5	46*	5	98*	93*	18*
